The source made the active and inactive calls.
Experiments:
[1] = test system: XIP peptide (Xip251-270) binding; experiment: small-molecule binders of XIP peptide, primary screen, biochemical, small-molecule microarray, fluorescence 635/667 nm, 0.1 µg/mL protein (AID 1182); settings: fluorescent protein binding, 635 nm, higher = more signal, called active from +8 up or from −8 down
XIP peptide (Xip251-270) = experiment: small-molecule binders of XIP peptide, primary screen, biochemical, small-molecule microarray, fluorescence 635/667 nm, 0.5 µg/mL protein (AID 1183); settings: small-molecule microarray binding, fluorescence 635 nm; higher = more signal
[2] = Plasmodium falciparum growth inhibition, primary screen, strain 3D7, DAPI fluorescence, 100 nL (AID 1184);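 note: parasites grown inside human red blood cells in medium with human serum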; settings: P. falciparum 3D7 growth, 3 d, higher = more signal
[3] = target: Homeobox protein Hox-A13 (Mus musculus) (UniProt Q62424); experiment: inhibitors of HoxA13-DNA binding, primary screen, biochemical, fluorescence polarization, labeled oligonucleotide (AID 1185); settings: 15 min, higher = more signal, called active from +8 up or from −8 down
Sequence of Homeobox protein Hox-A13 (Mus musculus) (Q62424 whole entry, looked up): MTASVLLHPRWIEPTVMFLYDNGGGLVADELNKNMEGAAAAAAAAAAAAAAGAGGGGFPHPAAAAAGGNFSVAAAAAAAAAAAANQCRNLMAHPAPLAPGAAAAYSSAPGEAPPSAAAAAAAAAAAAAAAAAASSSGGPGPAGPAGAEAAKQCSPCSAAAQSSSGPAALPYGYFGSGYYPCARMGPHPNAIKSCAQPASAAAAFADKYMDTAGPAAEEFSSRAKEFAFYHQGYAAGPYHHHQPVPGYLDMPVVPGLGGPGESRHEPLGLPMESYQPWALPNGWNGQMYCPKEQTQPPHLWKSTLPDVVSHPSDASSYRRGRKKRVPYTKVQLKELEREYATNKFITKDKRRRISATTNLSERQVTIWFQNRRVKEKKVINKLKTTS

Compound: CCOC(=O)[C@H](CC(C)C)NC(=O)CCC1CC(OC(=O)NCCc2ccc(F)cc2)CC2(CCCC(COC(=O)NCC3CCCCC3)O2)O1 (stereo partly drawn)
- composite z-score [1]: -0.0257 (inactive)
- composite z-score (XIP peptide (Xip251-270)): 0.437
- z-score [2]: -1.9
- z-score [3]: -7.04 (inactive)

Compound: CO[C@H]1COC(=O)[C@H](C)NC(=O)[C@@H](C)COC(=O)[C@H]2CCCN2C(=O)CC=C[C@H]1C
- composite z-score [1]: -0.077 (inactive)
- composite z-score (XIP peptide (Xip251-270)): -0.143
- z-score [2]: 0.43
- z-score [3]: 0.24 (inactive)

Compound: CC(C)C[C@H](NC(=O)CCC1CC(OC(=O)NCc2cccc3ccccc23)CC2(CCCC(COC(=O)NCc3ccccc3)O2)O1)C(=O)NCC(c1ccccc1)c1ccccc1 (stereo partly drawn)
- composite z-score [1]: -0.284 (inactive)
- composite z-score (XIP peptide (Xip251-270)): 0.673
- z-score [2]: -1.65
- z-score [3]: -6.28 (inactive)

Compound: O=C1C2=CC[C@H]3C(=O)N(c4cccc(Oc5ccccc5)c4)C(=O)[C@H]3[C@H]2[C@H](O)[C@@H]2O[C@H]12
- composite z-score [1]: -0.0743 (inactive)
- composite z-score (XIP peptide (Xip251-270)): 0.182
- z-score [2]: 0.86
- z-score [3]: -2.99 (inactive)

Compound: CCOC(=O)[C@H](Cc1ccccc1)NC(=O)CCC1CC(OC(=O)NCc2cccc3ccccc23)CC2(CCCC(COC(=O)NCC(c3ccccc3)c3ccccc3)O2)O1 (stereo partly drawn)
- composite z-score [1]: 0.2 (inactive)
- composite z-score (XIP peptide (Xip251-270)): 0.366
- z-score [2]: -1.83
- z-score [3]: -4.93 (inactive)

Compound: CC(C)CON=C1C[C@@H](O)[C@@H](O)[C@@H]2[C@@H]3C(=O)N(c4cccc(Oc5ccccc5)c4)C(=O)[C@@H]3CC[C@@H]12
- composite z-score [1]: -0.347 (inactive)
- composite z-score (XIP peptide (Xip251-270)): 0.536
- z-score [2]: 0.299
- z-score [3]: -0.0907 (inactive)

Compound: C#CCCCON=C1C[C@@H](O)[C@@H](O)[C@@H]2[C@@H]3C(=O)N(c4ccc(F)cc4F)C(=O)[C@@H]3CC[C@@H]12
- composite z-score [1]: 0.76 (inactive)
- composite z-score (XIP peptide (Xip251-270)): 0.0996
- z-score [2]: -0.217
- z-score [3]: -3.13 (inactive)

Compound: C[C@@H]1NC(=O)[C@@H](C)COC(=O)[C@H](C)NC(=O)[C@@H](C)COC1=O
- composite z-score [1]: -0.287 (inactive)
- composite z-score (XIP peptide (Xip251-270)): 0.158
- z-score [2]: -1.46
- z-score [3]: 0.969 (inactive)

Compound: C[C@@H]1C=CCC(=O)OC[C@H]2O[C@@H](C=C[C@@H]2O)[C@H](C)C=CCC(=O)OC1
- composite z-score [1]: 1 (inactive)
- composite z-score (XIP peptide (Xip251-270)): 0.538
- z-score [2]: 0.387
- z-score [3]: -0.659 (inactive)

Compound: O=C1[C@H]2[C@H]3[C@H](O)[C@H](O)CC(=NOC[C@@H](O)COCc4ccco4)[C@H]3CC[C@H]2C(=O)N1c1ccc(F)cc1F
- composite z-score [1]: -0.774 (inactive)
- composite z-score (XIP peptide (Xip251-270)): 0.415
- z-score [2]: -0.644
- z-score [3]: 0.794 (inactive)

Compound: CC(CCN1CCCCc2nc(C)c(C)cc21)=NO[C@@H](C)c1cn([C@H](CO)Cc2ccccc2)nn1
- composite z-score [1]: 0.305 (inactive)
- composite z-score (XIP peptide (Xip251-270)): 0.521
- z-score [2]: -0.257
- z-score [3]: -4.4 (inactive)

Compound: C#CCCCON=C1C[C@@H](O)[C@@H](O)[C@@H]2[C@@H]3C(=O)N(CCC(=O)OCC)C(=O)[C@@H]3CC[C@H]12
- composite z-score [1]: 0.768 (inactive)
- composite z-score (XIP peptide (Xip251-270)): 0.493
- z-score [2]: -0.206
- z-score [3]: 1.24 (inactive)

Compound: COC(=O)[C@@H]1CC[C@H](C)[C@@H](c2ccc(C)cc2)N1C(=O)c1ccc(C=NO[C@H](C)c2cn([C@@H]3COC[C@H]3O)nn2)cc1
- composite z-score [1]: 0.604 (inactive)
- composite z-score (XIP peptide (Xip251-270)): 0.78
- z-score [2]: -0.214
- z-score [3]: -6.19 (inactive)

Compound: CCN1C(=O)[C@H]2[C@H]3[C@H](O)[C@H](O)CC(=NOCC(C)C)[C@@H]3CC[C@H]2C1=O
- composite z-score [1]: 0.821 (inactive)
- composite z-score (XIP peptide (Xip251-270)): 0.645
- z-score [2]: -0.108
- z-score [3]: -1.62 (inactive)

Compound: COc1cccc([C@H]2Oc3ccc(OC)cc3C(=NOC(C)CN3CCCCc4nc(C)c(C)cc43)[C@@H]2O)c1 (stereo partly drawn)
- composite z-score [1]: 1.06 (inactive)
- composite z-score (XIP peptide (Xip251-270)): 0.195
- z-score [2]: 0.25
- z-score [3]: -4.68 (inactive)

Compound: COC(=O)[C@@H]1CC[C@H](C)[C@@H](c2ccc(C)cc2)N1C(=O)c1ccc(C=NOC[C@@H](C)[C@H](OCc2ccccc2)C(C)C)cc1
- composite z-score [1]: 0.0611 (inactive)
- composite z-score (XIP peptide (Xip251-270)): 0.489
- z-score [2]: -1.87
- z-score [3]: -4.87 (inactive)

Compound: CO[C@H]1COC(=O)CC=C[C@H](C)[C@@H](OC)COC(=O)[C@H](C)COC(=O)CC=C[C@@H]1C
- composite z-score [1]: 0.163 (inactive)
- composite z-score (XIP peptide (Xip251-270)): -0.337
- z-score [2]: 0.916
- z-score [3]: 0.296 (inactive)

Compound: CO[C@H](C1CCCCC1)[C@H](C)C=CCC(=O)OCCCc1ccccc1
- composite z-score [1]: -0.74 (inactive)
- composite z-score (XIP peptide (Xip251-270)): 0.628
- z-score [2]: -0.45
- z-score [3]: 1.25 (inactive)

Compound: CCOC(=O)[C@H](CC(C)C)NC(=O)CCC1CC(OC(=O)NCCc2ccc(F)cc2)CC2(CCCC(COC(=O)NCCc3ccc(Cl)cc3)O2)O1 (stereo partly drawn)
- composite z-score [1]: 1.08 (inactive)
- composite z-score (XIP peptide (Xip251-270)): 0.571
- z-score [2]: -1.9
- z-score [3]: -6.52 (inactive)

Compound: CC[C@@H](c1ccccc1)n1c(=O)n2n(c1=O)[C@H]1[C@H](O)[C@@H]3O[C@@H]3C(=NOC[C@@H](O)COCc3ccco3)[C@H]1CC2
- composite z-score [1]: -0.0593 (inactive)
- composite z-score (XIP peptide (Xip251-270)): -0.268
- z-score [2]: -0.949
- z-score [3]: -3.57 (inactive)

Compound: C#CCCCON=C1C[C@@H](O)[C@@H](O)[C@@H]2[C@@H]3C(=O)N(C(C)(C)C)C(=O)[C@@H]3CC[C@H]12
- composite z-score [1]: -0.217 (inactive)
- composite z-score (XIP peptide (Xip251-270)): -0.385
- z-score [2]: -0.381
- z-score [3]: 0.436 (inactive)

Compound: COC(=O)CC=C[C@@H](C)[C@@H](C=NO[C@@H]1O[C@H](COC(C)=O)[C@@H](OC(C)=O)[C@H](OC(C)=O)[C@H]1OC(C)=O)OC
- composite z-score [1]: -0.865 (inactive)
- composite z-score (XIP peptide (Xip251-270)): -0.17
- z-score [2]: -0.0925
- z-score [3]: -2.16 (inactive)

Source: PubChem BioAssay
